C diff growth – blocks growth of Clostridium difficile; growth activity, negative = inhibition, % at 16 µg/mL (by protocol); hit rate 0.25% among 86,000; Clostridium difficile clinical isolate growth, OD600, 24 h; hits give low values;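 active = mean growth activity at or below -80% and every replicate also at or below -80%; inconclusive = mean at or below -80% but some replicate above -80%; inactive = mean growth activity above -80%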
Pf Dd2 inh – inhibitors of Plasmodium falciparum Dd2 growth; P. falciparum Dd2 growth, SYBR Green, 72 h; hits give low values; activity change, % at 10 µM; hit rate 2.3% among 94,000; in the data active = activity change below about -80%; inconclusive = no clear call, values can overlap the other calls
Large screens that a line does not name were inactive; ! = a repeat was not active. Most compounds without a hit are left out; they make up all but 2.3% or so of the library.

C[C@@H]1CCCCO[C@H](CN(C)C(=O)Nc2cccc3ccccc23)[C@@H](C)CN([C@@H](C)CO)C(=O)c2cc(NC(=O)c3ccccc3)ccc2O1	Pf Dd2 inh -82
COCC(=O)N1CCC2(CC1)CN(Cc1ccccc1Cl)[C@@H](CO)c1[nH]c3cc(OC)ccc3c12	Pf Dd2 inh inconclusive
C[C@H](CO)N1C[C@H](C)[C@H](CN(C)C(=O)Nc2ccc(-c3ccccc3)cc2)OCc2ccccc2-c2c(n(C)c3ccccc23)C1=O	Pf Dd2 inh -89.2
C[C@H]1CN([C@@H](C)CO)C(=O)c2c(c3ccccc3n2C)-c2ccccc2CO[C@H]1CN(C)C(=O)Nc1ccccc1	none (no result: C diff growth)
C[C@H](CO)N1C[C@H](C)[C@@H](CN(C)C(=O)NC2CCCCC2)Oc2ncc(Br)cc2C1=O	none
C[C@@H]1CCCCO[C@H](CN(C)C(=O)Nc2ccc(F)cc2)[C@H](C)CN([C@@H](C)CO)C(=O)c2cc(NS(=O)(=O)c3ccccc3)ccc2O1	Pf Dd2 inh -91
COCC(=O)Nc1ccc2c(c1)C(=O)N(C)C[C@@H](OC)[C@H](C)CN(C(=O)c1cccnc1)[C@@H](C)CO2	none (no result: C diff growth)
CCCNC(=O)N1C[C@H]2[C@@H](c3ccccc31)[C@H](CO)N2C(=O)Cc1ccccn1	none
COc1cccc(NC(=O)N2CC(=O)N3[C@H](CO)[C@@H](c4ccc(C#CCC5CCCC5)cc4)[C@H]3C2)c1	Pf Dd2 inh -91
COc1cccc(-c2ccc3c(c2)[C@H]2[C@H](CCN2C(=O)Cc2ccncc2)[C@H](CO)N3)c1	none (no result: C diff growth)
Cc1noc(C)c1S(=O)(=O)N(C)C[C@H]1OCCCC[C@H](C)Oc2ccc(NC(=O)Cc3ccccc3)cc2C(=O)N([C@@H](C)CO)C[C@@H]1C	none
C[C@@H]1CCCCO[C@H](CN(C)Cc2ccc(C(F)(F)F)cc2)[C@@H](C)CN([C@@H](C)CO)C(=O)c2cc(NC(=O)CCCN(C)C)ccc2O1	Pf Dd2 inh -88.2
CCCC#Cc1ccc2c(c1)O[C@@H](CN(C)Cc1ccncc1)[C@H](C)CN([C@@H](C)CO)S2(=O)=O	Pf Dd2 inh -87
COc1ccc(CN2C[C@@H](C)[C@H](OC)CN(C)C(=O)c3ccc(NC(=O)c4nc5ccccc5s4)cc3OC[C@@H]2C)cc1	none
COc1ccc2c3c(n(C)c2c1)[C@H](CO)NCC31CCN(S(=O)(=O)c2cccc(F)c2)CC1	Pf Dd2 inh -86
COc1ccccc1C#Cc1ccc2c(c1)[C@H]1[C@H](CCN1C(=O)c1ccc(F)cc1)[C@H](CO)N2	C diff growth -97
C[C@@H]1CN([C@@H](C)CO)C(=O)Cc2cc(NS(C)(=O)=O)ccc2O[C@H]1CN(C)Cc1ccc2c(c1)OCO2	none
COc1ccc(S(=O)(=O)Nc2ccc3c(c2)C(=O)N([C@@H](C)CO)C[C@@H](C)[C@@H](CN(C)C(=O)Nc2cccc4ccccc24)OCCCC[C@@H](C)O3)cc1	none (no result: C diff growth)
COc1ccc(S(=O)(=O)Nc2ccc3c(c2)C(=O)N([C@@H](C)CO)C[C@H](C)[C@H](CN(C)S(=O)(=O)c2ccc(OC)cc2)OCCCC[C@@H](C)O3)cc1	none
C[C@@H]1CN([C@@H](C)CO)C(=O)Cc2cc(NS(=O)(=O)c3ccc(F)cc3)ccc2O[C@@H]1CN(C)Cc1ccc(C(=O)O)cc1	none
COc1cccc(-c2ccc3c(c2)[C@H]2[C@H](CCN2S(=O)(=O)c2ccc(F)cc2)[C@@H](CO)N3C)c1	none
C[C@@H]1CN([C@@H](C)CO)C(=O)c2cc(NC(=O)c3ccccc3)ccc2O[C@@H](C)CCCCO[C@H]1CN(C)C(=O)Nc1cccc2ccccc12	Pf Dd2 inh -81
COc1ccc(-c2ccccc2[C@@H]2[C@@H](C#N)N(C(=O)NC3CCCCC3)[C@H]2CO)cc1	none
C[C@H](CO)N1C[C@H](C)[C@H](CN(C)Cc2ccc(-c3ccccc3)cc2)Oc2ccc(NS(C)(=O)=O)cc2C1=O	none
COc1ccc2c3c([nH]c2c1)[C@H](CO)N(C(C)=O)CC31CCN(Cc2ccccc2Cl)CC1	none
CCCC#Cc1ccc2c(c1)O[C@H](CN(C)C(=O)c1ccccc1F)[C@H](C)CN([C@H](C)CO)S2(=O)=O	Pf Dd2 inh -81
N#C[C@H]1[C@@H](c2ccc(C#Cc3ccc(F)cc3)cc2)[C@H](CO)N1C(=O)C1CCCC1	none
C/C=C/c1ccc([C@@H]2[C@H](CO)N3CCCCN(S(=O)(=O)c4cccc(C)c4)C[C@@H]23)cc1	none
CO[C@H]1CN(C)C(=O)c2cc(NC(C)=O)ccc2OC[C@@H](C)N(C(=O)c2ccccc2F)C[C@@H]1C	none (no result: C diff growth)
CN1c2ccc(-c3ccccc3)cc2[C@H]2[C@H](CCN2S(=O)(=O)c2ccccc2F)[C@H]1CO	none
COc1ccc2c3c([nH]c2c1)[C@H](CO)NCC31CCN(C(=O)c2ccccc2)CC1	Pf Dd2 inh -84
COCC(=O)N1CCC2(CC1)CN(Cc1cccc(Cl)c1)[C@H](CO)c1[nH]c3cc(OC)ccc3c12	none
C[C@H](CO)N1C[C@H](C)[C@@H](CN(C)C(=O)Nc2ccc(F)cc2)OCc2ccccc2-c2c(n(C)c3ccccc23)C1=O	Pf Dd2 inh -92.1
O=C(c1ccc(F)cc1)N1CC(=O)N2[C@H](C1)[C@H](c1ccc(C#Cc3ccc(F)cc3)cc1)[C@@H]2CO	none
Cc1ccc(-c2ccc3c(c2)O[C@H](CN(C)Cc2ccncc2)[C@@H](C)CN([C@@H](C)CO)S3(=O)=O)cc1	none
C[C@@H]1CN([C@H](C)CO)C(=O)c2c(c3ccccc3n2C)-c2ccccc2CO[C@@H]1CN(C)S(=O)(=O)CC(F)(F)F	none
CC(C)CC#Cc1ccc2c(c1)O[C@H](CN(C)C(=O)c1ccccc1F)[C@@H](C)CN([C@@H](C)CO)S2(=O)=O	none
CO[C@H]1CN(C)C(=O)c2ccc(NC(=O)c3ccc(-c4ccccc4)cc3)cc2OC[C@@H](C)NC[C@H]1C	Pf Dd2 inh -86 (no result: C diff growth)
Cc1noc(C)c1NC(=O)N(C)C[C@@H]1Oc2ccc(NC(=O)C3CC3)cc2C(=O)N([C@H](C)CO)C[C@H]1C	none
C[C@@H]1CN([C@@H](C)CO)S(=O)(=O)c2ccc(-c3ccccc3)cc2O[C@H]1CN(C)C(=O)Nc1ccccc1F	none (no result: C diff growth)
COc1ccc2c3c([nH]c2c1)[C@H](CO)N(Cc1ccccc1Cl)CC31CN(C(C)=O)C1	Pf Dd2 inh -90
C[C@@H]1CN([C@H](C)CO)C(=O)c2cc(NS(=O)(=O)c3ccc(Cl)cc3)ccc2O[C@@H](C)CCCCO[C@H]1CN(C)C(=O)Nc1ccccc1	none
O=C(C[C@@H]1CC[C@@H]2[C@H](COC[C@H](O)CN2C(=O)Nc2ccc(Cl)c(Cl)c2)O1)NC1CCC1	C diff growth -101! (no result: Pf Dd2 inh)
CCCC#Cc1cnc2c(c1)C(=O)N([C@@H](C)CO)C[C@H](C)[C@H](CN(C)C(=O)c1cnccn1)O2	none
Cc1cc(C(=O)Nc2cccc3c2O[C@H](CN(C)Cc2ccccc2)[C@H](C)CN([C@@H](C)CO)C3=O)n(C)n1	none
Cc1ccc(CN2CC(=O)N3[C@H](C2)[C@H](c2ccc(-c4ccccc4F)cc2)[C@@H]3CO)cc1	none
COc1ccccc1CNC(=O)C[C@H]1C[C@H]2c3cc(NC(=O)Cc4ccncc4)ccc3O[C@H]2[C@H](CO)O1	Pf Dd2 inh -87
C[C@@H]1CN([C@@H](C)CO)C(=O)c2cccc(NC(=O)c3nc4ccccc4s3)c2O[C@H]1CN(C)C(=O)Nc1ccc2c(c1)OCO2	Pf Dd2 inh -89.7 (no result: C diff growth)
Cc1ccccc1S(=O)(=O)N[C@@H]1CC[C@@H](CCn2cc(-c3ccc(F)cc3)nn2)O[C@H]1CO	none (no result: C diff growth)
C/C=C/c1ccc([C@H]2[C@@H](CO)N(C(=O)NC3CCCC3)[C@H]2C#N)cc1	none
C[C@@H]1CN([C@H](C)CO)C(=O)c2cc(C#Cc3ccccc3F)cnc2O[C@H]1CN(C)C(=O)Cc1ccncc1	Pf Dd2 inh -84
CNC(=O)C[C@H]1CC[C@@H]2[C@H](COC[C@@H](O)CN2C(=O)Nc2ccc(Cl)c(Cl)c2)O1	none
C[C@H](CO)N1C[C@H](C)[C@H](CN(C)Cc2ccc(Cl)c(Cl)c2)Oc2c(NS(=O)(=O)c3ccc(F)cc3)cccc2C1=O	none

High-throughput results from PubChem.
